Compound activity as filed in PubChem BioAssay.
T cruzi growth-1: T. cruzi proliferation inhibition | 77,000 tested, 5.9% active | inhibition, % at 8.34 µM | AID 624255 | T. cruzi beta-gal in NIH3T3, GalScreen luminescence, 90 h;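 active = mean inhibition above about 93%, with at least 55% of replicates each passing it, limit read from the data, passing the limit was not always enough; inconclusive = only one of those two conditions holds; inactive = neither condition holds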
Pf Dd2 growth: blocks growth of Plasmodium falciparum Dd2 parasites | activity change, % at 10 µM | 94,000 tested, 2.3% active | P. falciparum Dd2 growth, SYBR Green, 72 h; hits give low values; in the data active = activity change below about -80%; inconclusive = no clear call, values can overlap the other calls
C diff growth: blocks growth of Clostridium difficile; Clostridium difficile clinical isolate growth, OD600, 24 h; hits give low values; growth activity, negative = inhibition, % at 16 µg/mL (by protocol); 86,000 tested, 0.25% active; AID 1259249;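 active = mean growth activity at or below -80% and every replicate also at or below -80%; inconclusive = mean at or below -80% but some replicate above -80%; inactive = mean growth activity above -80%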;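 also: 0% = DMSO wells and -100% = levofloxacin 16 µg/mL wells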
T cruzi growth-2: blocks T. cruzi growth in NIH3T3 host cells; shares compounds with T cruzi growth-1; T. cruzi beta-gal in NIH3T3, GalScreen luminescence, 90 h; inhibition, % at 8.35 µM; 5,600 tested, 72% active; AID 651739;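 active = mean replicate inhibition above about 95% and at least 55% of replicates individually reaching it, limit read from the data; inconclusive = only one of the two criteria is met; inactive = neither criterion is met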
T cruzi growth-3: blocks T. cruzi growth in NIH3T3 host cells. 5,600 tested, 21% active. inhibition, % at 2.09 µM. AID 651740. T. cruzi beta-gal in NIH3T3, GalScreen luminescence, 90 h. shares compounds with T cruzi growth-1;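 active = mean inhibition above about 95%, with at least 55% of replicates also reaching it, limit read from the data; inconclusive = meets just one of the two conditions; inactive = meets neither condition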;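 also: plate controls were neutral control median for no effect and positive control median for full effect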
NIH3T3 tox: kills mouse NIH/3T3 fibroblasts; 5,600 tested, 14% active; NIH/3T3 viability, CellTiter-Glo ATP luminescence, 90 h; cytotoxicity (signal decrease), % at 8.35 µM; shares compounds with T cruzi growth-1;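 active = mean signal decrease across replicates above about 35% based on untreated-well scatter, with enough replicates individually passing, limit read from the data; inconclusive = no rule stated though some were filed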;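 also: 0% = median of neutral control wells and 100% = median of positive control wells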
NIH3T3 tox 2: cytotoxicity in mouse NIH/3T3 fibroblasts | shares compounds with T cruzi growth-1 | NIH/3T3 viability, CellTiter-Glo ATP luminescence, 90 h | inhibition, % at 24.9 µM | 5,600 tested, 56% active | AID 651744;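 active = mean loss of cell viability signal at or above a set limit, and enough replicates individually reaching it; inconclusive = meets only the mean limit or only the replicate share; inactive = meets neither condition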;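 also: 0% = median of neutral control wells and 100% = median of positive control wells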
Starred values were filed as active, the others as inactive; ? = inconclusive; · = not tested or not shown; + = active, no number; ! = a repeat was not active. Compounds with a hit are over-represented: about 6.8% of the library has one in this group of screens.

SMILES	T cruzi growth-1	Pf Dd2 growth	C diff growth	T cruzi growth-2	T cruzi growth-3	NIH3T3 tox	NIH3T3 tox 2
COCC#Cc1ccc2c(c1)O[C@H](CN(C)S(=O)(=O)c1cccc(OC)c1)[C@@H](C)CN([C@H](C)CO)S2(=O)=O	35	-47	4	·	·	·	·
COc1cccc(S(=O)(=O)N[C@@H]2CC[C@@H](CC(=O)NCc3ccccc3)O[C@@H]2CO)c1	10	-6	-3	·	·	·	·
O=C(Cc1ccncc1)N1CC[C@@H]2[C@H](CO)Nc3ccc(-c4ccccc4F)cc3[C@@H]21	112*	-63	-2	107*	69	17	?
N#C[C@H]1[C@H](c2ccc(C3=CCCC3)cc2)[C@H](CO)N1C(=O)C1CCC1	?	16	-4	96*	24	-6	18
CC(C)C#Cc1ccc2c(c1)O[C@@H](CN(C)C(=O)c1ccccc1)[C@@H](C)CN([C@H](C)CO)S2(=O)=O	69	-52	13	·	·	·	·
Cc1cccc(S(=O)(=O)N[C@@H]2CC[C@H](CCn3cc(-c4ccccn4)nn3)O[C@@H]2CO)c1	25	-10	2	·	·	·	·
CCN1[C@@H]2c3ccc(-c4ccccc4OC)c(=O)n3C[C@@H]2[C@@H](CO)[C@@H]1C(=O)NCc1ccccc1	52	5	-2	·	·	·	·
O=C(NC1CCCCC1)N1CC(=O)N2[C@H](CO)[C@@H](c3ccc(-c4cccnc4)cc3)[C@H]2C1	·	20	-2	·	·	·	·
C[C@H]1CCCCO[C@H](CN(C)C(=O)Nc2ccc(F)cc2)[C@@H](C)CN([C@@H](C)CO)C(=O)c2cc(NC(=O)Cc3ccccc3)ccc2O1	105*	-75	-4	109*	69	-4	11
Cc1ccc(S(=O)(=O)Nc2cccc3c2O[C@@H](CN(C)Cc2ccc(C(=O)Nc4ccccc4N)cc2)[C@H](C)CN([C@@H](C)CO)C3=O)cc1	·	-72	6	·	·	·	·
COc1cccc(NC(=O)N(C)C[C@@H]2Oc3cc(C#Cc4ccc(F)cc4)ccc3S(=O)(=O)N([C@H](C)CO)C[C@H]2C)c1	103*	-78	5	98*	94	22	55*
COc1ccc(S(=O)(=O)N(C)C[C@@H]2Oc3ccc(NC(=O)Cn4cnnn4)cc3C(=O)N([C@H](C)CO)C[C@H]2C)cc1	105*	-24	-1	52	-5	-14	10
C[C@@H]1CN([C@@H](C)CO)C(=O)c2cc(-c3ccncc3)cnc2O[C@H]1CN(C)Cc1ccc(Oc2ccccc2)cc1	94*	-61	-1	102*	69	41*	104*
COc1ccc(S(=O)(=O)N2CCCCN3[C@H](CO)[C@H](c4ccc(C#CC(C)C)cc4)[C@H]3C2)cc1	102*	-69	45	105*	98*	72*	73*
COc1ccc(S(=O)(=O)N(C)C[C@H]2OCCCC[C@@H](C)Oc3ccc(NC(=O)Nc4ccc(F)cc4)cc3C(=O)N([C@H](C)CO)C[C@@H]2C)cc1	-1	-12	3	·	·	·	·
CO[C@@H]1CN(C)C(=O)c2cc(NC(=O)NC(C)C)ccc2OC[C@H](C)N(C(=O)CC2CC2)C[C@@H]1C	28	-17	·	·	·	·	·
COc1ccc(NC(=O)Nc2ccc3c(c2)[C@H]2C[C@@H](CC(=O)NCCc4ccccc4)O[C@@H](CO)[C@H]2O3)cc1	157*	-37	-11	112*	98*	-10	-3
C[C@H](CO)N1C[C@H](C)[C@H](CN(C)C(=O)NC2CCCCC2)Oc2ccc(NC(=O)Nc3ccccc3)cc2C1=O	·	-4	-3	·	·	·	·
CCC(=O)N(C)C[C@H]1Oc2cc(C#CCN(C)C)ccc2S(=O)(=O)N([C@H](C)CO)C[C@H]1C	66	5	-1	·	·	·	·
COc1ccc(NC(=O)Nc2ccc3c(c2)C(=O)N([C@@H](C)CO)C[C@@H](C)[C@H](CN(C)Cc2ccncc2)OCCCC[C@@H](C)O3)cc1	42	4	1	·	·	·	·
C[C@@H]1CCCCO[C@H](CN(C)C(=O)Nc2ccc3c(c2)OCO3)[C@@H](C)CN([C@H](C)CO)C(=O)c2cc(NC(=O)C3CCCCC3)ccc2O1	53	-33	-2	·	·	·	·
C[C@@H]1CCCCO[C@H](CN(C)Cc2ccncc2)[C@@H](C)CN([C@H](C)CO)C(=O)c2cc(NC(=O)CCC(F)(F)F)ccc2O1	26	-3	3	·	·	·	·
N#Cc1cccc(-c2ccc3c(c2)[C@@H]2[C@@H](CCN2S(=O)(=O)c2ccc(F)cc2)[C@H](CO)N3)c1	22	-3	5	·	·	·	·
COc1ccc(NC(=O)Nc2ccc3c(c2)C(=O)N([C@@H](C)CO)C[C@H](C)[C@@H](CN(C)Cc2ccncc2)OCCCC[C@H](C)O3)cc1	54	26	13	·	·	·	·
C/C=C/c1ccc([C@@H]2[C@@H](CO)N(C(=O)CN3CCOCC3)[C@H]2C#N)cc1	85	26	-17	·	·	·	·
SMILES	T cruzi growth-1	Pf Dd2 growth	C diff growth	T cruzi growth-2	T cruzi growth-3	NIH3T3 tox	NIH3T3 tox 2
Cc1noc(C)c1NC(=O)Nc1cccc2c1O[C@H](CN(C)S(=O)(=O)c1ccc(Cl)cc1)[C@H](C)CN([C@H](C)CO)C2=O	23	-62	-9	·	·	·	·
C[C@@H]1CN([C@H](C)CO)C(=O)Cc2cc(N(C)C)ccc2O[C@@H]1CN(C)Cc1ccc(Oc2ccccc2)cc1	40	1	1	·	·	·	·
C[C@H]1CN([C@@H](C)CO)C(=O)c2cc(NC(=O)CCCCCC(=O)Nc3ccccc3N)ccc2O[C@@H]1CN(C)Cc1ccc2c(c1)OCO2	·	-74	-1	·	·	·	·
CCC(=O)N1C[C@@H](C)[C@H](OC)CN(C)C(=O)c2cc(NS(C)(=O)=O)ccc2OC[C@@H]1C	8	28	-5	·	·	·	·
CO[C@@H]1CN(C)C(=O)c2ccc(NC(C)=O)cc2OC[C@H](C)N(C(=O)CC2CC2)C[C@H]1C	-21	1	·	·	·	·	·
CNC[C@H]1Oc2ncc(-c3ccccc3C)cc2C(=O)N([C@@H](C)CO)C[C@H]1C	-15	·	5	·	·	·	·
C[C@H](CO)N1C[C@H](C)[C@@H](CN(C)C(=O)Nc2ccccc2)Oc2cc(C#Cc3ccccc3)ccc2S1(=O)=O	118*	-40	21	105*	68	-9	-9
COc1ccc(NC(=O)Nc2cccc3c2O[C@@H](CN(C)Cc2ccc(C(=O)Nc4ccccc4N)cc2)[C@H](C)CN([C@H](C)CO)C3=O)cc1	?	-70	-3	94	86	14	65*
COCC#Cc1ccc([C@@H]2[C@H]3CN(C(=O)COC)CCCCN3[C@H]2CO)cc1	25	55	-11	·	·	·	·
C[C@H]1CCCCO[C@H](CN(C)C(=O)Nc2ccccc2)[C@@H](C)CN([C@@H](C)CO)C(=O)c2cc(NS(=O)(=O)c3ccc(Cl)cc3)ccc2O1	?	-84*	-1	103*	37	-38	-18
CCCN(C)C[C@H]1Oc2cc(C#Cc3cccc(F)c3)ccc2S(=O)(=O)N([C@H](C)CO)C[C@H]1C	20	·	16	·	·	·	·
C[C@@H]1CN([C@@H](C)CO)C(=O)c2cc(NC(=O)c3ccncc3)ccc2O[C@@H]1CN(C)C(=O)Nc1ccc2c(c1)OCO2	9	9	·	·	·	·	·
